The list is not random: actives were taken first. Their share in the collection is about 9.2%.
SMN2 splice enh: qHTS Assay for Enhancers of SMN2 Splice Variant Expression | HEK293 SMN2-luciferase splicing reporter, luminescence, 30-36 h | Potency, µM (top dose mostly 46.1 µM), inactives show at the highest dose activity change, positive = activation, usual class: activators | 2.8% of 210,000 active | AID 1458, 2008; note: % of control where 0% means no effect; nearly all actives have a fitted effect of over 55% in size
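HEK293 cells carry an SMN2 […]–luciferase reporter in which exon 7 inclusion puts luciferase in frame. Cells were plated 10-12 h before compound addition, then incubated 30-36 h at 37C. ONE-Glo luminescence was read; sodium butyrate at 4.5 mM final served as control.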
ELG1 genotoxic: qHTS screen for small molecules that induce genotoxicity in human embryonic kidney (HEK293T) cells expressing luciferase-tagged ELG1. HEK293T ELG1-luciferase reporter, luminescence, 16 h. 1.3% of 330,000 active. Potency, µM (series often up to 46 µM), for the others: top-dose activity change, positive = activation, actives largely listed as activators; note: % of control where 0% means no effect; nearly all actives have a fitted effect of over 60% in size
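DMSO vehicle served as control against compound-treated ELG1-luciferase HEK293T cells; exposure lasted 16 hr at 37 °C and 5% CO2, followed by ONE-Glo luminescence detection after 30 min.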
FLuc counter: qHTS profiling assay for firefly luciferase inhibitor/activator using purifed enzyme and Km concentrations of substrates (counterscreen for miR-21 project). Luciferin 4-monooxygenase (Photinus pyralis), P08659. purified FLuc, Km substrates, luminescence inhibition. Potency, µM (top dose mostly 57.5 µM), inactives show top-dose activity change, negative = inhibition, most hits filed as inhibitors. 6.9% of 360,000 active;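 note: plate controls were vehicle for no effect and reference inhibitor for full effect; nearly all actives have a fitted effect of over 55% in size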
Target sequence (P08659 whole entry, looked up): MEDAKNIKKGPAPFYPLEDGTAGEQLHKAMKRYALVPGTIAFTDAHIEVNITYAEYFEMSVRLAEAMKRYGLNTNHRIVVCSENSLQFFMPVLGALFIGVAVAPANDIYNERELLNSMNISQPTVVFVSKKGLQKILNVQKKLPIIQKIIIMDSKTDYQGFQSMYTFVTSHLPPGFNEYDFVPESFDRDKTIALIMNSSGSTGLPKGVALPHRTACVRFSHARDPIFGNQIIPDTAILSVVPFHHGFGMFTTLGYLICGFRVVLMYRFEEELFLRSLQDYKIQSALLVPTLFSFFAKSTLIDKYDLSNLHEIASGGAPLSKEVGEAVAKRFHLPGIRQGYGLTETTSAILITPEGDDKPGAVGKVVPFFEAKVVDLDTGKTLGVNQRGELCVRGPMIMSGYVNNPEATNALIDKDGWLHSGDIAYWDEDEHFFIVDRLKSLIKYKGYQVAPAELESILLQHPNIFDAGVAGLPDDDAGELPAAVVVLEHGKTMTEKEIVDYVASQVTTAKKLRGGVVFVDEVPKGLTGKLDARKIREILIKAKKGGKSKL
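Biochemical qHTS of compounds, final roughly 60 µM downward over six points, against 10 nM purified firefly luciferase using Km concentrations of substrates (10 uM D-luciferin, 10 uM ATP) in Tris acetate pH 7.5 buffer; luminescence output.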
Rab9 prom act: qHTS Assay for Rab9 Promoter Activators; Huh7 Rab9 promoter-luciferase reporter, luminescence, 24 h; Potency, µM (top dose mostly 9.22 µM), for inactives: top-dose activation, negative = inhibition, actives largely listed as activators; 2.8% of 320,000 active; AID 485297, 2010; note: % of control where 0% means no effect; nearly all actives have a fitted effect of over 60% in size
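Huh7 cells stably carrying Rab9 promoter–luciferase reporter, plated 1500 cells/well, compound added after 2 h and incubated 24 h at 37 °C; luciferase luminescence then read after 10 min with detection reagent.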
NPC1 promoter act: qHTS Assay for NPC1 Promoter Activators | Potency, µM (highest dose often 9.22 µM), for inactives: at the top dose activation, usual class: activators | Huh7 NPC1 promoter luciferase reporter, 24 h | 2.4% of 320,000 active; note: % of control where 0% means no effect; nearly all actives have a fitted effect of over 60% in size
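NPC1 promoter–luciferase Huh7 cells; 24 h compound; luminescence.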
ELG1 DNA repair: qHTS screen for small molecules that inhibit ELG1-dependent DNA repair in human embryonic kidney (HEK293T) cells expressing luciferase-tagged ELG1; HEK293T ELG1-luciferase reporter, luminescence, 16 h; DNA damage induced by 5-fluorouridine; Potency, µM (doses to about 46.1 µM), inactives show top-dose activity change, negative = inhibition, hits mostly inhibitors; 2.3% of 330,000 active; note: % is set by controls: 0 for no effect and ±100 for the full control effect; nearly all actives have a fitted effect of over 55% in size
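Reporter activity after DNA damage by 5-fluorouridine is monitored. Compound-treated cells incubate 16 hr at 37 °C, then ONE-Glo is added for 30 min before luminescence reading.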
Numbers without * were called inactive; ? = inconclusive; . = no result shown; [ ] = another dose, or the depositor's remark. Calls come from the whole dose curve; as a rule, active = well fitted curve in the direction sought with a large enough effect; inconclusive = small, poorly fitted or top-dose-only effect, or another doubt; inactive = no such curve, though single readings can be large; an effect the other way counts as inactive or inconclusive. Potency is the fitted concentration of half-maximal effect.

SMILES	SMN2 splice enh	ELG1 genotoxic	FLuc counter	Rab9 prom act	NPC1 promoter act	ELG1 DNA repair
CC1CCN(C(=O)COC(=O)CCCN2C(=O)c3cccc4cccc(c34)C2=O)CC1	.	1.7%	?	0.0%	-6.3%	11.1%
Cc1ccc(O)c(-c2cc(-c3cccc(F)c3)n[nH]2)c1	?	9.9%	?	-8.7%	-2.6%	?
Cn1c2ccccc2c2ncn(CCC3=CCCCC3)c(=O)c21	.	?	16.9µM*	4.47µM*	28.1%	?
CCN(CC)S(=O)(=O)c1ccc2oc(C(=O)NCc3ccc(F)cc3)c(C)c2c1	-21.9%	-7.7%	4.9%	-6.9%	-3.6%	11.6µM*
COc1ccc2nc(NC(=O)CSCC(=O)Nc3cc(C)on3)sc2c1	.	?	16.9µM*	5.01µM*	?	?
CC1CCc2c(sc(NC(=O)c3ccc(Cn4cc([N+](=O)[O-])cn4)o3)c2C#N)C1 (stereo not given)	3.0%	0.6%	13.5µM*	6.5%	9.2%	12.7%
CCCC(C)C(=O)Nc1ccc(S(=O)(=O)Nc2nccs2)cc1 (stereo not given)	.	-0.8%	-0.8%	2.1%	-5.6%	4.7%
COc1ccccc1Nc1nc(-c2ccc3c(c2)NC(=O)CO3)cs1	-95.5%	-5.1%	?	0.1%	-3.6%	?
CC(C)(C)c1ccc(OCC(=O)Nc2ccc(-c3nc4cccnc4o3)cc2)cc1	20.4%	.	0.2%	.	.	.
CCn1c(C(=O)N2CCCC(C(=O)NCCCc3ccccc3)C2)cc2sccc21 (stereo not given)	-62.3%	-9.7%	-11.3%	-2.2%	-2.4%	20.6µM*
O=C(O)c1ccc(N/N=C/C(Br)=C/c2ccccc2)cc1	.	?	0.477µM*	0.316µM*	0.355µM*	?
COc1cc(OC)c(OC)cc1/C=N/Nc1nc2ccccc2[nH]1	.	1.3%	-14.2%	8.8%	1.1%	?
CCOC(=O)c1sc(NC(=O)CNCc2cccnc2)c(C(=O)OCC)c1C	-6.7%	-9.6%	-1.7%	0.5%	-4.4%	-6.0%
O=C(Nc1nnc(SCc2ccc(F)cc2)s1)c1ccco1	?	6.1%	-11.4%	0.2%	0.4%	18.0%
CC(C)C(=O)Nc1cccc(-c2nc3ncccc3o2)c1	.	4.6%	-20.9%	20.7%	-7.7%	13.8%
N/C(=N\OC(=O)CCCOc1ccccc1)c1ccccn1	3.3%	10.3%	16.9µM*	9.4%	5.0%	?
COc1ccc(OC)c(NC(=O)CSc2nnc(NC(=O)c3ccco3)s2)c1	.	-2.8%	26.9µM*	11.0%	8.4%	-13.8%
BrC(=C\c1ccccc1)/C=N/Nc1nc2ccccc2[nH]1	-10.0%	9.6%	2.69µM*	17.6%	20.6%	?
COc1cc(C(=O)OCc2cc(=O)n3nc(C(C)C)sc3n2)cc(OC)c1OC	.	.	-0.4%	.	.	.
CCc1noc(C)c1C(=O)Nc1ccccc1C(C)(C)C	.	-0.6%	1.2%	2.8%	-6.0%	6.0%
Cc1cc(Cl)ccc1OCC(=O)Nc1cccnc1	.	?	13.5µM*	-6.5%	5.1%	?
CCOC(=O)c1oc2cc(O)c(CC)cc2c(=O)c1-c1cscn1	13.6%	1.6%	-18.5%	-6.2%	0.8%	3.5%
O=C(CSc1ccccc1)Nc1cc(S(=O)(=O)N2CCOCC2)ccc1N1CCOCC1	-1.9%	-1.6%	-1.8%	21.7%	-6.1%	?
CCOC(=O)c1cc(-c2ccc(OC(F)F)cc2)nc2nc(SC)[nH]c(=O)c12	.	-4.3%	6.01µM*	-3.7%	1.1%	?
COc1ccccc1N(CC(=O)NCCN1CCOCC1)S(=O)(=O)c1ccccc1	.	-1.1%	-0.1%	0.3%	1.5%	3.9%
SMILES	SMN2 splice enh	ELG1 genotoxic	FLuc counter	Rab9 prom act	NPC1 promoter act	ELG1 DNA repair
COc1ccc(-c2cncnc2-c2ccc(OC)cc2O)cc1	.	-18.4%	0.0%	2.5%	0.3%	5.8µM*
COc1ccccc1NS(=O)(=O)c1cc(NC(=O)c2cccnc2)ccc1N1CCCCC1	.	-4.8%	.	.	.	18.3µM*
NNc1nc2c(-c3ccc(Cl)cc3)nnn2c2ccccc12	12.6µM*	12.9%	?	2.51µM*	3.98µM*	?
Oc1nc(Nc2ccc(F)cc2)sc1/C=C1\C=Nc2ccccc21	.	-0.7%	?	17.5%	14.0%	?
COc1ccc(Cl)cc1NC(=O)Nc1ccccc1C(N)=O	-19.0%	5.6%	-3.0%	-3.2%	-5.8%	0.0%
Cc1ccc(C)c(NS(=O)(=O)c2cc3c4c(c2)CC(=O)N4CCC3)c1	.	-1.0%	-1.2%	-2.9%	-1.0%	0.0%
Nc1ccc2nc(-c3ccc(O)cc3)sc2c1	1.41µM*	.	0.301µM*	.	.	.
O=C(COC(=O)c1ccccc1Br)Nc1ccc(F)cc1	11.3%	?	19µM*	7.3%	-1.5%	?
O=C(c1ccc2c(=O)n(-c3ccccc3)c(=S)[nH]c2c1)N1CCCCC1	-68.8%	-5.2%	-1.2%	-24.4%	-26.2%	3.26µM*
CC(=O)Nc1ccc(NC(=O)c2cc(C)nn2-c2ccccc2)cc1	0.9%	2.2%	-1.5%	0.5%	1.9%	4.9%
CCC(C)NC(=O)c1cn(CC)c2ccc(S(=O)(=O)N3CCCCCC3)cc2c1=O (stereo not given)	.	-3.6%	1.5%	7.7%	-3.5%	6.51µM*
CC(C)(C)NC(=O)COC(=O)c1ccccc1OCC(=O)Nc1ccc(Br)cc1	.	0.9%	1.07µM*	?	?	?
COc1ccc(CN2C(=O)CS/C2=N/N=C/c2ccccc2)cc1	.	?	16.9µM*	23.2%	15.7%	21.6%
CCCCOc1ccc(C(=O)Nc2cc(-c3cn4cccnc4n3)ccc2OC)cc1	.	.	-9.2%	.	.	.
CC(C)Cc1nnc(NC(=O)CN2C(=O)c3ccccc3C2=O)s1	3.4%	-7.6%	-12.0%	-15.1%	-1.2%	5.7%
CCc1cc2c(SC(C)C(=O)NC3CCCC3)ncnc2s1 (stereo not given)	.	-1.2%	.	.	.	?
Nc1nc2nccc(-c3ccc(Cl)cc3)n2n1	9.5%	?	12µM*	?	?	?
O=C(O)c1ccccc1CSc1nc2ccccc2n1Cc1ccccc1C(=O)O	.	-0.1%	?	3.8%	-6.3%	8.8%
COc1ccc(Cc2nc(-c3ccc(-n4cccc4)cc3)no2)cc1OC	-101.8%	13µM*	3.5%	-19.4%	-2.8%	?
CN(CC(=O)Nc1ccc2c(c1)OCO2)S(=O)(=O)c1cccs1	.	?	16.9µM*	?	?	?
O=C(Nc1cc(C(F)(F)F)ccc1N1CCOCC1)c1ccc(Br)o1	-20.7%	.	5.3%	.	.	.
Clc1ccc(-c2cnn3c(-c4ccncc4)ccnc23)cc1	3.16µM*	23.1%	0.953µM*	0.355µM*	0.501µM*	?
Cc1noc(C)c1C(=O)N1CCC2(CCN(Cc3ccncc3)CC2)CC1	1.5%	.	.	.	.	.

Screens deposited in PubChem BioAssay by National Center for Advancing Translational Sciences (NCATS).
